Laboratory results: PubChem BioAssay AID1527 (The Scripps Research Institute Molecular Screening Center, 2009)
In all, about 290,000 compounds went through this assay and about 2,600 (0.9%) were called active.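 How the source made its calls: active means inhibition above the mean of all tested compounds plus 3 SD, cutoff set per screening run (cut at about 7.5% in these data); inactive means the rest.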 For the sample, actives were picked, then their nearest neighbours and some compounds at random.

The compounds below were run on VIM-2 metallo-beta-lactamase (Pseudomonas aeruginosa) (assay: inhibition of VIM-2 nitrocefin hydrolysis – biochemical, epi-absorbance readout, Pseudomonas aeruginosa enzyme, primary screen (AID 1527;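 further: red hydrolysis product quenches plate fluorescence so inhibitors raise well fluorescence; 0% = enzyme with DMSO and 100% = DMSO without enzyme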)). Details: purified VIM-2, nitrocefin hydrolysis, epi-absorbance fluorescence; at 5.6 µM; stronger effect = higher value.
For COc1cc(NC(=O)C2=C(C)OCCS2)c(Cl)cc1C(=O)NCCN1CCN(C)CC1, the inhibition was 25.9% (active).
COCCCNC(=S)NNC(=O)C(O)(c1ccccc1)c1ccccc1 was tested, and the inhibition was 2.9% (inactive).
Cc1cc(OCCCCOc2ccc(C#N)cc2)ccc1[N+](=O)[O-] was tested, and the inhibition was -2.44% (inactive).
With NS(=O)(=O)c1ccc(NC(=O)COC(=O)c2c3c(nc4ccccc24)/C(=C\c2ccc4c(c2)OCO4)CCC3)cc1 the inhibition was 23.9% (active).
For COc1cc(-c2nn3c(-c4cccc(C)c4)nnc3s2)cc(OC)c1OC, the inhibition was 14.8% (active).
With C/C(=N\Nc1ccc(S(N)(=O)=O)cc1[N+](=O)[O-])c1cccs1 the inhibition was 11.9% (active).
Cc1ccc(S(=O)(=O)N(CC(=O)NCCSC2CCCCC2)c2ccccc2F)cc1 was tested, and the inhibition was -2.1% (inactive).
For COc1ccc(C2=NS(=O)(=O)N(C)C(C(=O)N(C)Cc3ccccc3)=C2)cc1, the inhibition was -0.5% (inactive).
With Cc1ccc(C)c(CN2CCC(CNC(=O)Nc3ccc(C)c(F)c3)CC2)c1 the inhibition was -1.95% (inactive).
For CCOC(=O)CSc1nc2ccc(C)cc2[nH]1, the inhibition was 0.26% (inactive).
In the case of COc1ccc(/C=N/N(C)C2=NS(=O)(=O)c3ccccc32)cc1OC, the inhibition was 18.5% (active).
COc1ccc(CN2CC(C(=O)NC3CCCCC3)CC2=O)cc1 (stereo not given) was tested, and the inhibition was 0.64% (inactive).
For Cc1cc([N+](=O)[O-])c(-c2ccc(/C=N/n3cnnc3)o2)cc1Cl, the inhibition was 40.1% (active).
With Cc1cc(C)c2nc(-c3ccco3)cc(C(=O)O)c2c1 the inhibition was -2.98% (inactive).
In the case of Cc1ccc(CNC(=O)c2ccc(CS(=O)Cc3cccc(Cl)c3)o2)cc1 (stereo not given), the inhibition was -2.03% (inactive).
In the case of COc1ccc(C(=O)Nc2ccc(C3(C#N)CCCC3)cc2)cc1OC, the inhibition was -1.46% (inactive).
For O=c1c2ccccc2oc2nc3n(c(=O)c12)CCCS3, the inhibition was 8.39% (active).
For Cc1cccc(NC(=S)NC(=O)c2ccc(Br)o2)c1, the inhibition was -1.38% (inactive).
With CCC(=O)NCc1cc(-c2nn(C)c(=O)c3ccccc23)ccc1OC the inhibition was 1.81% (inactive).
Cc1cnc(C(=O)OCc2c(C)cc(C(C)(C)C)cc2C)cn1 was tested, and the inhibition was 0.21% (inactive).
Cc1cc(=O)oc2c(C)c(OCC(=O)NCCN3CCOCC3)ccc12 was tested, and the inhibition was 5.03% (inactive).
In the case of Cc1cc(Nc2ccc(N3CCOCC3)cc2)c2cccc(C)c2n1, the inhibition was 2.18% (inactive).
Cc1ccc2nc(C)c3c(c2c1)N(c1ccccc1)CC3 was tested, and the inhibition was 14.6% (active).
In the case of COc1ccc(N2CCN(C(=O)c3ccccc3NC(=O)C3=C(C)OCCS3)CC2)cc1, the inhibition was -0.86% (inactive).
Cc1nnc(SCC(=O)Nc2cccc(N)c2)n1-c1ccccc1 was tested, and the inhibition was -2.64% (inactive).
With CN(C)CCSc1nc(N)c2c3c(sc2n1)COC(C)(C)C3 the inhibition was 10.3% (active).
CCOC(=O)C1=C(O)/C(=C/c2ccc(OCC(=O)Nc3ccc(C)cc3)cc2)N=C1C was tested, and the inhibition was -1.99% (inactive).
For CCN(CC)CCCNC(=O)c1cc2c(=O)[nH]c3ccc(C)cc3c2s1, the inhibition was 11.4% (active).
With Cc1nc2sc(C(=O)c3ccccc3)c(N)c2c2c1CCCC2 the inhibition was 2.15% (inactive).
Cc1sc2ncn(CC(=O)NCCCC(=O)NCc3ccc(F)cc3)c(=O)c2c1C was tested, and the inhibition was 0.04% (inactive).
COc1ccccc1N(C)C(=O)c1cc(S(=O)(=O)N2CCc3ccccc32)cn1C was tested, and the inhibition was -4.13% (inactive).
C=CCn1c(-c2ccc3[nH]c(C)c(C)c3c2)n[nH]c1=S was tested, and the inhibition was 5.39% (inactive).
With COC(=O)CN1C(=O)[C@H]2[C@@H](C3CC3)N3C(=O)CN(Cc4ccc(-c5ccccc5)cc4)C(=O)[C@@]3(Cc3ccccc3)[C@H]2C1=O the inhibition was -2.72% (inactive).
In the case of CCOc1c(Br)cc(/C=C2\C(=O)N(CCC#N)N=C2C)cc1OC, the inhibition was 0.69% (inactive).
For CN(CC(=O)NCc1ccncc1)S(=O)(=O)c1ccc(Br)cc1, the inhibition was -1.28% (inactive).
CCC1(C)Cc2c(sc3nc(SC)nc(N)c23)CO1 (stereo not given) was tested, and the inhibition was -3.26% (inactive).
Cc1cc(=O)oc2c(C)c(OC(C)C(=O)NC3CCN(Cc4ccccc4)CC3)ccc12 (stereo not given) was tested, and the inhibition was 2.37% (inactive).
For Fc1ccc(-c2ccc(-c3nn4c(-c5ccco5)nnc4s3)o2)cc1, the inhibition was -1.72% (inactive).
In the case of CCc1nc(Nc2ccc3nccnc3c2)c2oc3ccccc3c2n1, the inhibition was 6.61% (inactive).
O=[N+]([O-])c1ccccc1/C=C/CN1CCCC(CO)C1 (stereo not given) was tested, and the inhibition was -0.68% (inactive).
For CCOC(=O)N1CCN(S(=O)(=O)N2CCCC(C(=O)NCCCN3CCC(C)CC3)C2)CC1 (stereo not given), the inhibition was -0.26% (inactive).
CN1CCC(OC(=O)COc2ccc(Cl)cc2Cl)CC1 was tested, and the inhibition was 4.57% (inactive).
With Cn1cnnc1SCc1nnc(-c2ccccc2Br)o1 the inhibition was -0.36% (inactive).
With Cc1cc(OCC(=O)NC2CCN(C)CC2)ccc1[N+](=O)[O-] the inhibition was 9.4% (active).
In the case of COc1ccc(S(=O)(=O)NC(C)C(=O)NCc2ccncc2)cc1Cl (stereo not given), the inhibition was -2.14% (inactive).
With CCn1cc(C(=O)NCCO)c(=O)c2cc(F)c(N3CCN(C)CC3)cc21 the inhibition was 1.17% (inactive).
With OCCN1CCN(c2nnc(-c3ccccc3)c3ccccc23)CC1 the inhibition was 1.21% (inactive).
CCc1nn(CC(=O)N2CCN(CC)CC2)c(=O)c2cccn12 was tested, and the inhibition was -0.45% (inactive).
With CCC1CCCCN1CCCNC(=O)C1CCC(Cn2c(=O)[nH]c3ccccc3c2=O)CC1 (stereo not given) the inhibition was -4.77% (inactive).
Cc1ccc(Nc2c3c(nc4ccccc24)CCC3)cc1 was tested, and the inhibition was 5.26% (inactive).
For COc1cccc(NC(=O)C2CCCN(c3ncnc4c3nc3n4CCCCC3)C2)c1 (stereo not given), the inhibition was -0.06% (inactive).
With CSCC[C@H](NC(=O)OC(C)(C)C)C(=O)N/N=C/c1cc2ccc(C)cc2nc1Cl the inhibition was 0.5% (inactive).
For CC1CCN(C(=O)c2ccc3c(c2)NC(=O)CN3)CC1, the inhibition was -1.26% (inactive).
With CCN(CC)c1ccc(NC(=O)CCc2nnc3ccc(N4CCCCC4)nn23)c(C)c1 the inhibition was -1.16% (inactive).
Cc1nc(N=C(N)N)nc2c(C)cccc12 was tested, and the inhibition was 8.56% (active).
In the case of O=C1/C(=C/c2cccs2)CCC1C1CCCC1 (stereo not given), the inhibition was -3.15% (inactive).
With COc1ccccc1OCCn1c(SCC(N)=O)nc2ccccc21 the inhibition was -0.1% (inactive).
For COc1cccc(C(=O)OCc2cc(=O)oc3c(C)c(C)ccc23)c1OC, the inhibition was 8.21% (active).
For Cc1cccn2c(=O)c3cc(C(=O)NCC4CCCO4)c(=N)n(Cc4ccc(F)cc4)c3nc12 (stereo not given), the inhibition was 5.79% (inactive).
COc1ccc(/C=C/C(=O)NC(=S)N2CCCC(C(N)=O)C2)cc1 (stereo not given) was tested, and the inhibition was -3% (inactive).
